The structures appear in SMILES notation. Records with an inconclusive call do not appear. Where a call stands in place of a potency, no number is given. Calls of active or inactive are those of the source. Calls come from the whole dose curve; as a rule, active = well fitted inhibition curve with a large enough effect; inconclusive = small, poorly fitted or top-dose-only effect; inactive = flat fitted curve, though single readings scatter.

Chain of Glutathione peroxidase 1 (Homo sapiens) (P07203 whole entry, looked up): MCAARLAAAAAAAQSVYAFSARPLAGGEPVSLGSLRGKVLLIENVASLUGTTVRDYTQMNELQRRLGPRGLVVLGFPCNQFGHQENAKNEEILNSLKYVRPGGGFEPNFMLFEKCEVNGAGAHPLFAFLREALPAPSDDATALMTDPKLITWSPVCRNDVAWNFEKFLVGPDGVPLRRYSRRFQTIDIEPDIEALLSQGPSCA

This assay addresses Glutathione peroxidase 1 (Homo sapiens) (UniProt P07203). As to the kind of experiment: Primary qHTS Assay for Inhibitors of Recombinant Selenoprotein Glutathione Peroxidase 1 (GPX1) (AID 1845191). Note: nearly all actives have a fitted effect of over 65% in size. The note with it: recombinant GPX1, GR-coupled NADPH fluorescence, 15 min; series mostly up to 48.8 µM. The method in brief:
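Recombinant GPX1 (10 nM final) was preincubated with compound for 30 min at room temperature, then reacted with 1 mM GSH, 0.5 mM CHP, 0.5 mM NADPH and 100 nM glutathione reductase; NADPH fluorescence (340/450 nm) was read at 0 and 15 min.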
On the technique in general: In qHTS, concentration-response curves come from the screen itself.
Consider `CCOC(=O)N1c2ccc(C(F)(F)F)cc2[C@@H](N(Cc2cc(C(F)(F)F)cc(C(F)(F)F)c2)C(=O)OC)C[C@H]1CC`, for which the Potency entry was “inactive”.
The value for `C#CCN(C)CC1=Cc2ccccc2Oc2ccccc21` was “inactive”; that for `CCOc1ccccc1N=Nc1c(C)[nH]n(-c2nc(-c3ccccc3)cs2)c1=O` was “inactive”.
The value for `CC[C@]1(O)C[C@H]2CN(CCC3=c4ccccc4=N[C]3[C@@](C(=O)OC)(c3cc4c(cc3OC)N(C)[C@H]3[C@@](O)(C(N)=O)[C@H](O)[C@]5(CC)C=CCN6CC[C@]43[C@@H]65)C2)C1` was “inactive”; that for `CN1CCN2c3ncccc3Cc3ccccc3C2C1` (stereo not drawn) was “inactive”; that for `Cc1ccc(C(=O)N(CCCN)[C@@H](c2nc3cc(Cl)ccc3c(=O)n2Cc2ccccc2)C(C)C)cc1` was “inactive”.
The result for `COc1c(C)cnc(Cn2cnc3c(Cl)nc(N)nc32)c1C` reads “inactive”.
On to `CC[C@@H]([C@H](C)O)n1ncn(-c2ccc(N3CCN(c4ccc(OCC5CO[C@@](Cn6cncn6)(c6ccc(F)cc6F)C5)cc4)CC3)cc2)c1=O` (stereo partly drawn), for which the Potency result is “inactive”.
For the molecule `CC1=C(CC(=O)O)c2cc(F)ccc2C1=Cc1ccc(S(C)=O)cc1` (stereo not drawn), the Potency result is “inactive”.
The result for `COc1cc([C@@H]2c3cc4c(cc3[C@@H](O[C@@H]3O[C@@H]5CO[C@@H](C)O[C@@H]5[C@H](O)[C@@H]3O)[C@H]3COC(=O)[C@H]23)OCO4)cc(OC)c1O` reads “inactive”.
The result for `Cc1ccc(S(=O)(=O)Nc2nc3ccccc3nc2Nc2ccc3nsnc3c2)cc1` reads “inactive”; that for `COc1cc2nccc(Oc3ccc(NC(=O)Nc4ccc(F)cc4F)c(F)c3)c2cc1OC`, “inactive”.
Regarding `CCCCC(C)(C)[C@H](O)C=C[C@H]1[C@H](O)CC(=O)[C@H]1CC=CCCCC(=O)O`, the Potency result was “inactive”.

Source of the values: PubChem BioAssay (NCATS).
